Source: PubChem
Nrf2 block = Nrf2 qHTS screen for inhibitors. A549 ARE-Fluc reporter, luciferase luminescence, 18-24 h. AID 504444, 2011. Potency, µM (series often up to 46 µM), without a hit: top-dose activity change, negative = inhibition, actives largely listed as inhibitors. hit rate 2.1% among 360,000; further: on the % scale 0 is the no-effect control and ±100 the full control effect; nearly all actives have a fitted effect of over 60% in size
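Nrf2 activity is the BugLite luminescence, read 15 min after reagent at room temperature, following CellTiter-Fluor cytotoxicity readout (30 min, 37C). Compound titrations were applied for 18-24 h to 5000 A549 ARE_Fluc cells/well in 5% FBS OPTI-MEM.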
IDH1 R132H inh = qHTS for Inhibitors of mutant isocitrate dehydrogenase 1 (IDH1): qHTS | AID 602179, 2012 | Potency, µM (doses to about 76.6 µM), inactives show at the top dose activity change, negative = inhibition, hits mostly inhibitors | hit rate 0.093% among 390,000 | IDH1-R132H enzyme, NADPH consumption, diaphorase/resazurin fluorescence | Isocitrate dehydrogenase [NADP] cytoplasmic (Homo sapiens), O75874; further: on the % scale 0 is the no-effect control and ±100 the full control effect; nearly all actives have a fitted effect of over 65% in size
Target sequence (O75874 whole entry R132H, stated change not applied): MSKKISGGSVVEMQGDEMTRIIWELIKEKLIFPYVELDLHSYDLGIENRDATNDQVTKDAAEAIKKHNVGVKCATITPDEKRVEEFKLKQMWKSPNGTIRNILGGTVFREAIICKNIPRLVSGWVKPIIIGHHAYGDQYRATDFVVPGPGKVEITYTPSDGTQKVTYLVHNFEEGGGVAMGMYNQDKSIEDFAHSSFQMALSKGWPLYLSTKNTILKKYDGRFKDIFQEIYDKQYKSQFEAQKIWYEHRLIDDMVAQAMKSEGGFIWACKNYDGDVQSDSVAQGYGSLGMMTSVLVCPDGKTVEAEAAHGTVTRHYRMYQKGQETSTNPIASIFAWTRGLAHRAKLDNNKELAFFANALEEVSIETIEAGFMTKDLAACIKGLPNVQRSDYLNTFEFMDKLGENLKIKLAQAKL
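IDH1-R132H (0.5 ug/mL dispensed) in pH 7.5 Tris buffer was preincubated 30 min with compound, then given a substrate mix of 0.016 mM NADPH and 2 mM alpha-KG for 80 min at room temperature; remaining NADPH was read by diaphorase/resazurin fluorescence.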
A549 tox = Nrf2 qHTS screen for inhibitors: counterscreen for cytotoxicity. hit rate 0.16% among 390,000. Potency, µM (series often up to 46 µM), without a hit: at the top dose activity change, negative = cytotoxicity, hits mostly inhibitors. A549 ARE-Fluc cells, CellTiter-Fluor viability, 18-24 h; further: on the % scale 0 is the no-effect control and ±100 the full control effect
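A549 ARE-Fluc cells in 5% FBS OPTI-MEM, 5000 cells/well, rested 2 h then exposed to compounds in concentration-response for 18-24 h at 37 °C. Viability by CellTiter-Fluor fluorescence (Ex 405/Em 525) after 30 min; luciferase luminescence (BugLite, 15 min, RT) read afterwards.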
Nrf2 ARE act = qHTS of Nrf2 Activators | AID 624171, 2012 | AREc32 ARE-luciferase reporter (MCF7-derived line), luminescence, 24 h | Potency, µM (highest dose often 46.1 µM), inactives show at the top dose activation, most hits filed as activators | hit rate 0.31% among 410,000; further: % of control where 0% means no effect; nearly all actives have a fitted effect of over 65% in size
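Nrf2 activation is followed as ARE-luciferase induction in the AREc32 line after one day of compound treatment; luminescence is read with Steady-Glo.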
ELG1 repair inh = qHTS screen for small molecules that inhibit ELG1-dependent DNA repair in human embryonic kidney (HEK293T) cells expressing luciferase-tagged ELG1; HEK293T ELG1-luciferase reporter, luminescence, 16 h; DNA damage induced by 5-fluorouridine; Potency, µM (highest dose often 46.1 µM), inactives show top-dose activity change, negative = inhibition, most hits filed as inhibitors; hit rate 2.3% among 330,000; further: on the % scale 0 is the no-effect control and ±100 the full control effect; nearly all actives have a fitted effect of over 55% in size
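In this reporter screen, reduction of luminescence relative to DMSO vehicle indicated activity. Compounds and 5-fluorouridine were added together to 2,000 cells per well, incubated for 16 hr at 37 °C, then developed with ONE-Glo.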
ELG1 FLuc counter = qHTS screen for small molecules that inhibit ELG1-dependent DNA repair: Hit Confirmation in Cell-Based Luciferin Assay. cell-free firefly luciferase luminescence counter-screen, ViewLux. Potency, µM (doses to about 46.1 µM), without a hit: at the top dose activity change, negative = inhibition, usual class: inhibitors. hit rate 3% among 350. shares compounds with ELG1 repair inh. AID 624247, 2012; further: on the % scale 0 is the no-effect control and ±100 the full control effect
ELG1-Luc inh = HTS assay for small molecules that inhibit ELG1-dependent DNA repair in human embryonic kidney (HEK293T) cells expressing luciferase-tagged ELG1: Hit Confirmation; shares compounds with ELG1 repair inh; HEK293T ELG1-luciferase levels, luminescence; cells co-treated with 5-fluorouridine; Potency, µM (highest dose often 46.1 µM), for inactives: at the highest dose activity change, negative = inhibition, usual class: inhibitors; hit rate 68% among 670; further: on the % scale 0 is the no-effect control and ±100 the full control effect; nearly all actives have a fitted effect of over 55% in size
ELG1-Luc MMS = MMS-stimulated human ELG1 repair inhibition, confirmed. shares compounds with ELG1 repair inh. Potency, µM (top dose mostly 46.1 µM), inactives show top-dose activity change, negative = inhibition, actives largely listed as inhibitors. AID 624249. HEK293T luciferase-tagged ELG1 level, MMS stimulated. hit rate 53% among 670; further: on the % scale 0 is the no-effect control and ±100 the full control effect; nearly all actives have a fitted effect of over 60% in size
ELG1 5FU viab = qHTS screen for small molecules that inhibit ELG1-dependent DNA repair: Hit Confirmation with 5FU Viability; shares compounds with ELG1 repair inh; cell viability with 5-FU, ELG1-dependent repair; Potency, µM (doses to about 46.1 µM), for inactives: at the highest dose activity change, negative = viability loss, most hits filed as cytotoxic; 670 tested, under 10 active;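 further: ELG1-luc HEK293T cells cotreated with 5-fluorouridine at 10 µM final; viability measured 16 h after compound addition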
ELG1 MMS cell = qHTS screen for small molecules that inhibit ELG1-dependent DNA repair: Hit Confirmation with MMS Viability; shares compounds with ELG1 repair inh; Cell viability with MMS, ELG1-dependent DNA repair; Potency, µM (top dose mostly 46.1 µM), for the others: at the highest dose activity change, negative = viability loss, most hits filed as cytotoxic; hit rate 33% among 670;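 further: ELG1-luc HEK293T cells co-treated with 10 µM MMS; viability read 16 h after compound addition; on the % scale 0 is the no-effect control and ±100 the full control effect; nearly all actives have a fitted effect of over 60% in size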
Cell viab unstim = qHTS screen for small molecules that inhibit ELG1-dependent DNA repair: Hit Confirmation with Unstimulated Viability Assay. cell viability counter-screen, unstimulated, luminescence. hit rate 8% among 900. Potency, µM (series often up to 45.9 µM), for inactives: at the top dose activity change, negative = loss of viability, hits mostly cytotoxic. shares compounds with ELG1 repair inh;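 further: compound exposure lasted 16 hours before reading; on the % scale 0 is the no-effect control and ±100 the full control effect; nearly all actives have a fitted effect of over 55% in size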
FLuc biochem = qHTS screen for small molecules that inhibit ELG1-dependent DNA repair: Hit Confirmation in Biochemical Luciferin Assay; shares compounds with ELG1 repair inh; purified firefly luciferase, luminescence counter-screen; Potency, µM (doses to about 57.5 µM), inactives show at the highest dose activity, negative = inhibition, actives largely listed as inhibitors; hit rate 10% among 350; AID 624253, 2012; further: on the % scale 0 is the no-effect control and ±100 the full control effect
The depositor's hits bear a star; u = inconclusive; x = not tested or not shown. Rows were chosen to be rich in hits. Some 3.8% of all compounds tested hit in one or more screens of this group. The call rests on the fitted dose curve; in most records, active means well fitted curve in the direction sought with a large enough effect; inconclusive means small, poorly fitted or top-dose-only effect, or another doubt; inactive means no such curve, though single readings can be large; an effect the other way counts as inactive or inconclusive. Potency means the concentration at half of the fitted maximal effect.

SMILES | Nrf2 block | IDH1 R132H inh | A549 tox | Nrf2 ARE act | ELG1 repair inh | ELG1-Luc inh | ELG1-Luc MMS | ELG1 5FU viab | ELG1 MMS cell | Cell viab unstim | others
O=c1[nH]c(=S)[nH]c2c1CN(Cc1ccc(F)cc1)CC2 | 6% | 5% | 2% | -1% | 26% | x | x | x | x | x
COc1cc(/C=N/NC(=O)Nc2cccc3nsnc23)cc(OC)c1OC | u | -2% | -9% | 0% | 2.3µM* | 1.6µM* | u | u | -10% | u
COc1ccc(-c2cc(C)no2)cc1S(=O)(=O)N1CCN(c2cccc(C)c2)C(C)C1 (stereo not drawn) | u | 3% | -5% | 0% | 3.3µM* | 13µM* | 3.1µM* | -7% | 4µM* | u
Cc1ccc(C(=O)Cn2c3c(sc2=N)CCCC3)cc1 | x | x | x | x | x | x | x | x | x | u | ELG1 FLuc counter=-2%;FLuc biochem=0.092µM*
COc1cccc(CN(C)C(=O)C(CCSC)NS(=O)(=O)c2ccc3c(c2)OCCO3)c1OC (stereo not drawn) | -9% | -4% | -19% | 0% | 4.6µM* | 11µM* | 8.9µM* | 9% | u | u
Cc1cc(-n2cnnn2)cc(C)c1S(=O)(=O)NCCOc1ccccc1 | 10% | 4% | -4% | -1% | -4% | x | x | x | x | x
Cc1nc2ccccn2c1CN(C)C(=O)C1CCC(=O)N(CCc2cccc(F)c2)C1 (stereo not drawn) | 1% | -2% | 1% | -1% | 2% | x | x | x | x | x
